The source of these data is ChEMBL document CHEMBL3988442, “University of Dundee, Small-Polar-MMV Screening Library” (2021).

What all share (design): scale not given: direction of the effect not stated beside the values
For assay [1], the target named is Protein translocase subunit SecA (Escherichia coli (strain K12)) (UniProt P10408). As to the kind of experiment: Assay to Identify E. coli SecA ATPase Inhibitors. Type of assay: functional. The note with it: 30 µM.
Assay [2] deals with T1, Ubiquitin-activating enzyme e1, putative (Leishmania donovani (strain BPK282A1)) (UniProt E9BSI1).
T1 sequence (whole entry): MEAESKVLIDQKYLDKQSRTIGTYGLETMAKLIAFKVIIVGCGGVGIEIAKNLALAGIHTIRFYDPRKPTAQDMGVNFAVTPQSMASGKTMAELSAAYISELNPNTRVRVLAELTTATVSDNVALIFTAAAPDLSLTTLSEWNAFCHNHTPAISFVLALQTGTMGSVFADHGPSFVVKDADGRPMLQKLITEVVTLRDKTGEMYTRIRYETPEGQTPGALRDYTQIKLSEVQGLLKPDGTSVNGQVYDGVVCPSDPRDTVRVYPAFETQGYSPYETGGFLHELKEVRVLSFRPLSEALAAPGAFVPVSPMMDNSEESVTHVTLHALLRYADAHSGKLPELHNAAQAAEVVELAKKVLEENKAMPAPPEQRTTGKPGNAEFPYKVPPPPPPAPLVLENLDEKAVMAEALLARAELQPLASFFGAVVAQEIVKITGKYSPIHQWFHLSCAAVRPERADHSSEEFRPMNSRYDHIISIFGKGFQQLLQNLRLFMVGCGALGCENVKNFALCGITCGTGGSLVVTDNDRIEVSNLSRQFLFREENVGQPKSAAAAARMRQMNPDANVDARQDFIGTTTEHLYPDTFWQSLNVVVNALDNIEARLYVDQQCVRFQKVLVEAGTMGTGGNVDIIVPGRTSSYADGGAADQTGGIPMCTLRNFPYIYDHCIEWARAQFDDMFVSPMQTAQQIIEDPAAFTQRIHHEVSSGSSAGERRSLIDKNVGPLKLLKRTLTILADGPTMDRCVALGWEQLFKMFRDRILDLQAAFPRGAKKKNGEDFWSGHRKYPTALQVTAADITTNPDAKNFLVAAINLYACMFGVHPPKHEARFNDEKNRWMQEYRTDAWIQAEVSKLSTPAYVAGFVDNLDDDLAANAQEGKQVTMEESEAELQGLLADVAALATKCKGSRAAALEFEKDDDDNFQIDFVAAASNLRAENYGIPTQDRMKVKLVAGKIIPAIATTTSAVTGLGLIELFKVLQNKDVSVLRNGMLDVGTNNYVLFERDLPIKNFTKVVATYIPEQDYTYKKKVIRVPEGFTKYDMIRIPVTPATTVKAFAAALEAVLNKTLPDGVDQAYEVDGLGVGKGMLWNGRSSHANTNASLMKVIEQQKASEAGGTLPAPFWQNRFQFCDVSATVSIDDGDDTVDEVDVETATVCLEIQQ
The assay can be described thus: Leishmania donovani Ubiquitin Activating Enzyme (LdE1). Type of assay: functional. The note with it: 30 µM.

Assay [3] deals with AMP-activated protein kinase, AMPK (Homo sapiens) (UniProt P54646+O43741+P54619+Q9UGJ0+Q9Y478+Q13131+Q9UGI9). The assay can be described thus: AMP-dependent Kinase enzyme assay. An in vitro enzyme assay that detects ADP turnover that is directly proportional to AMPK activity. This uses naive AMPK that is activated during the assay with MK-8722. The settings on record: 30 µM. The class given is functional.

The target in assay [4] is Sialic acid-binding Ig-like lectin 9 (Homo sapiens) (UniProt Q9Y336). As to the kind of experiment: Hs-Siglec9 ALPHAscreen SOP 20170721. The settings on record: 10 µM. For orientation: In Alpha technology, singlet oxygen from a donor bead excites a nearby acceptor bead.
Chain of Sialic acid-binding Ig-like lectin 9 (Homo sapiens) (Q9Y336 whole entry): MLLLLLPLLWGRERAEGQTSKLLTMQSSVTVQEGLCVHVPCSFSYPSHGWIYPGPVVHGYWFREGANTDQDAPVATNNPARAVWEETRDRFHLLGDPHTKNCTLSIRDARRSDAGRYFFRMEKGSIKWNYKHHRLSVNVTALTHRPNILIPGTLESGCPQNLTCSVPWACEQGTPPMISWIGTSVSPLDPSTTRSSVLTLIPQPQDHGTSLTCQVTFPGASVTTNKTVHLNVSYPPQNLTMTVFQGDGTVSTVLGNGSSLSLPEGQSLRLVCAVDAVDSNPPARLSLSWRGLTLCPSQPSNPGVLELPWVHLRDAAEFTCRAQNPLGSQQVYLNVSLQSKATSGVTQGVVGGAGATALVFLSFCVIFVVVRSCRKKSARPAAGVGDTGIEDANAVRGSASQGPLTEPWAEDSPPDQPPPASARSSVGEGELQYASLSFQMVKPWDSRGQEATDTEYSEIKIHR
The subject of the next assay is Trypanosoma cruzi. The assay can be described thus: Trypanosoma cruzi phosphomannomutase and mannose-1-phosphate guanylyltransferase assay. Type of assay: functional. The settings on record: 10 µM.
For assay [5], the target named is T2, Arginase-2, mitochondrial (Homo sapiens) (UniProt P78540).
T2 sequence (whole entry): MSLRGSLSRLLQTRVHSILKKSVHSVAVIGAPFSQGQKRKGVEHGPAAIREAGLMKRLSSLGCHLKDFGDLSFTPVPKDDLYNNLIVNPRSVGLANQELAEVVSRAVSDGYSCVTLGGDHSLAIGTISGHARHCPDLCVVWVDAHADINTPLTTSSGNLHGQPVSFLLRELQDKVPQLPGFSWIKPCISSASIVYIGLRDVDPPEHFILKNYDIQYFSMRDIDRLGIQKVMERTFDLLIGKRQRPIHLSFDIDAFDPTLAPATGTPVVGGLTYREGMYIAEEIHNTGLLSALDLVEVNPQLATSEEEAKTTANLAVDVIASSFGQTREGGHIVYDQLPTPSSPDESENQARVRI
As to the kind of experiment: in vitro enzyme assay to detect the production of urea directly proportional to the activity of Arginase II. Note: in the data most compounds retested in dose-response had high values. Type of assay: functional. The note with it: 33.3 µM.

For assay [6], the target named is T3, Proteasome subunit beta (Trypanosoma cruzi) (UniProt O96673).
T3 sequence (whole entry): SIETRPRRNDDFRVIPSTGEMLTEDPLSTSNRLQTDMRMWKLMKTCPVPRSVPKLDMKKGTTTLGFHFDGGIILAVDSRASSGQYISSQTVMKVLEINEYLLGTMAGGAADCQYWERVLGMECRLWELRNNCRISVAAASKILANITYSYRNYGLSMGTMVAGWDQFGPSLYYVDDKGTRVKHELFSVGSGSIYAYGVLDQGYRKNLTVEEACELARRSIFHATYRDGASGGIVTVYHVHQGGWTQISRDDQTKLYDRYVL
The assay can be described thus: Trypanosoma cruzi proteasome chymotrypsin-like activity (TcProtChymo) assay. Note: in the data most compounds retested in dose-response had high values. Type of assay: functional. The settings on record: 9.37 µM.

A further assay is filed under the species Homo sapiens. The assay can be described thus: To identify inhibition of the IFN signalling (Jak-Stat) pathway via expression of an eGFP reporter gene under the control of an IFN-stimulated response element (ISRE) containing MxA promoter. The class given is functional. The settings on record: 30 µM.
In assay [7] the target is T4, Tyrosyl-tRNA synthetase, putative (Trypanosoma cruzi (strain CL Brener)) (UniProt Q4DSP6).
T4 sequence (whole entry): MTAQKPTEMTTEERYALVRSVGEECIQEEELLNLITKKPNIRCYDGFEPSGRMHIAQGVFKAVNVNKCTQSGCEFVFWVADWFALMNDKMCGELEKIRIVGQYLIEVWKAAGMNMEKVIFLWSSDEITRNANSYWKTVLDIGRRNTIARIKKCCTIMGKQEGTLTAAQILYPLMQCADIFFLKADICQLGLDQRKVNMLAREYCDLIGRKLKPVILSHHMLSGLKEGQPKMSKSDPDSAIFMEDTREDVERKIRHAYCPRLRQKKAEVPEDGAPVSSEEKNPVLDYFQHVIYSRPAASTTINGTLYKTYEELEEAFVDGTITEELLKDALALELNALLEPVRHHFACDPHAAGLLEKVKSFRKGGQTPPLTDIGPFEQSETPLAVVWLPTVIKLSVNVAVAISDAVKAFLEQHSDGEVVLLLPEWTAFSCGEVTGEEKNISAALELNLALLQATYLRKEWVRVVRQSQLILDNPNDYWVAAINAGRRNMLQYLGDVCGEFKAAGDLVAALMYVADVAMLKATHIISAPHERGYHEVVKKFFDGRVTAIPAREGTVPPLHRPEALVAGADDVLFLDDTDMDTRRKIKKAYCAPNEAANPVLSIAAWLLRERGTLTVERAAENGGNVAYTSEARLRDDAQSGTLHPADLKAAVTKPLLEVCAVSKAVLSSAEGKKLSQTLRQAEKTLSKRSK
As to the kind of experiment: Trypanosoma cruzi tyrosyl tRNA synthetase (TcYRS) _High Tyrosine SOP. Note: in the data most compounds retested in dose-response had high values. The note with it: 30 µM. Type of assay: functional.

The target in assay [8] is T4, Tyrosyl-tRNA synthetase, putative (Trypanosoma cruzi (strain CL Brener)). The assay can be described thus: Trypanosoma cruzi tyrosyl tRNA synthetase (TcYRS) SOP. The note with it: 30 µM. Type of assay: functional.
Assay [9] has as its target Chromo domain-containing protein 1 (Saccharomyces cerevisiae (strain ATCC 204508 / S288c) (Baker's yeast)) (UniProt P32657). The assay can be described thus: ScCHD-1 Enzyme Inhibition Assay. Note: in the data most compounds retested in dose-response had high values. Type of assay: functional. The note with it: 30 µM.

For some of these results: Potency and affinity values are given separately.

Chain of Chromo domain-containing protein 1 (Saccharomyces cerevisiae (strain ATCC 204508 / S288c) (Baker's yeast)) (P32657 whole entry, the tested form may be a part): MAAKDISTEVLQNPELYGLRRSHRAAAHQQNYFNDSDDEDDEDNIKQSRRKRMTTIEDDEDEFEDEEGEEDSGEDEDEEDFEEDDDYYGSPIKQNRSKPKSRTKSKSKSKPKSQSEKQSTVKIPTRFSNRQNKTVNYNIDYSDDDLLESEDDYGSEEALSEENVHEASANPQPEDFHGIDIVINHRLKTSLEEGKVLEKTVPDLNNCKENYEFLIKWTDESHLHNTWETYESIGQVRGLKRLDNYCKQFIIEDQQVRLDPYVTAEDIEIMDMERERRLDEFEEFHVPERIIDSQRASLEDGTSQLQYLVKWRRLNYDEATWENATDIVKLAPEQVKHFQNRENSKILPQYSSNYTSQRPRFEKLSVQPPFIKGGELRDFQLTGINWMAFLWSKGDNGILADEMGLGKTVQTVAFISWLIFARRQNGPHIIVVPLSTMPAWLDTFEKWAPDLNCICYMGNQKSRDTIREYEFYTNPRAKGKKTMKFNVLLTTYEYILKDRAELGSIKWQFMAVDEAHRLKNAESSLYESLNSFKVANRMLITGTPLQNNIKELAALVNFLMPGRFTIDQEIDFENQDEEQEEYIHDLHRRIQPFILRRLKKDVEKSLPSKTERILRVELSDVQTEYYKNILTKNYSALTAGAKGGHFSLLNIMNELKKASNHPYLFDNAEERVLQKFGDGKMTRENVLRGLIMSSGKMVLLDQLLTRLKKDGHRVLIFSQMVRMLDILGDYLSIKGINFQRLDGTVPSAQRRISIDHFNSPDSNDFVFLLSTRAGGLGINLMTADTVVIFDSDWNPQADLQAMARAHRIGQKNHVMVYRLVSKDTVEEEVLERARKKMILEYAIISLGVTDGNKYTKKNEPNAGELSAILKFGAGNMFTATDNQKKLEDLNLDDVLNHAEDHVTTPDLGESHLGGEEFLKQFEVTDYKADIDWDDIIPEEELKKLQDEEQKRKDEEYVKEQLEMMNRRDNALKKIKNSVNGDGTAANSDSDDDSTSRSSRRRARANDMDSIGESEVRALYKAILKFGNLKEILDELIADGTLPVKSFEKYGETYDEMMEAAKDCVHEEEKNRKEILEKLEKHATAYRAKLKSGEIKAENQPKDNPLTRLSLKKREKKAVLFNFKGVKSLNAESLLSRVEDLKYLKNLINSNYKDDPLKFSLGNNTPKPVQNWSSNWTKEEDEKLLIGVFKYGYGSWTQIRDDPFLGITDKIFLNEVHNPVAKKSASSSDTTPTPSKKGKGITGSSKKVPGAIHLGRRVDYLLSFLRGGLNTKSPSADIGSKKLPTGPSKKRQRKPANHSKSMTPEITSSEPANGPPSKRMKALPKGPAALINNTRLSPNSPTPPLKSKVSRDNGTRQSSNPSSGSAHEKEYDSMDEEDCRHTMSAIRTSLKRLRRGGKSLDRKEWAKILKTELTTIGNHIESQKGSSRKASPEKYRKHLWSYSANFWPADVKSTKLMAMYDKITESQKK
Chain of Protein translocase subunit SecA (Escherichia coli (strain K12)) (P10408 whole entry): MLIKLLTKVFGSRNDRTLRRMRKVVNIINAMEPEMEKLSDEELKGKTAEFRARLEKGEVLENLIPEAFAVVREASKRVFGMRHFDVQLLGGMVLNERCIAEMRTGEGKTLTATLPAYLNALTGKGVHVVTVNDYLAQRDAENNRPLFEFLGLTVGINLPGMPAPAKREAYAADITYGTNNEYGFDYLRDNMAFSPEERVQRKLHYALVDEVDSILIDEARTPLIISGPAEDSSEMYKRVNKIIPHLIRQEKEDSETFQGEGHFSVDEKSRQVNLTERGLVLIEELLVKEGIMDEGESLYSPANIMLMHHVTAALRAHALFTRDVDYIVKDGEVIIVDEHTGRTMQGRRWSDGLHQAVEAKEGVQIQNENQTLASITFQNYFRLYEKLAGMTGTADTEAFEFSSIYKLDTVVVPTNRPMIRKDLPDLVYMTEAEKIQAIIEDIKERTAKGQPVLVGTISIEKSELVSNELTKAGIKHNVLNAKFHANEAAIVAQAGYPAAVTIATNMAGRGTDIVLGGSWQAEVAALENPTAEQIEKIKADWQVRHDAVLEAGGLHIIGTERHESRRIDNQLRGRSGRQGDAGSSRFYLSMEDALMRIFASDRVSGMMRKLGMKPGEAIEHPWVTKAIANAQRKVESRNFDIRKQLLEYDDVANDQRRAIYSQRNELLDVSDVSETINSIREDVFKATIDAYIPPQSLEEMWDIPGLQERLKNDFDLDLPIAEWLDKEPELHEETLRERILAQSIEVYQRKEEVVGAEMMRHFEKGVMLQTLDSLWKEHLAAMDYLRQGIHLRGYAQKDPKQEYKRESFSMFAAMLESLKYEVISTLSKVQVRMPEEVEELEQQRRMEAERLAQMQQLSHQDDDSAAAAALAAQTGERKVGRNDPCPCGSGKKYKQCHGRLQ

For `CCS(=O)(=O)Nc1ccc(C(=O)NCCCN2CCCC2)cc1`, the Percent Effect in [1] is -2.09%; in assay [2], 13.2%; in [3] it was 2.99%; in assay [4], -3.93%; in the assay on Trypanosoma cruzi it was -3.8%; in assay [5], 0%. The Percent Effect was 19.1% in assay [6]; -9% in the assay filed under Homo sapiens; 4.25% in [7]; 7.79% in assay [8]; -4.55% in assay [9].
For the compound `CCN1CCN(S(=O)(=O)c2cc(Cl)c(Cl)cc2C)CC1`, the Percent Effect was -2.56% in assay [1]; 2.6% in assay [2]; 5.2% in [3]; 3.88% in assay [4]; -3.83% in the assay on Trypanosoma cruzi; -4.14% in [5]. Moreover, the Percent Effect is -4.99% in assay [6]; -8.04% in the assay listed under Homo sapiens; -28% in assay [7]; 1.24% in assay [8]; 3.26% in [9].
Consider `CC(COc1ccccc1)NCc1nc(-c2cccnc2)no1` (stereo unspecified), for which the Percent Effect in assay [1] is -2.6%; in assay [2] it was 6.94%; in [3], -4.69%; in assay [4], 0.164%; with Trypanosoma cruzi, 1.85%; in [5] it was 3.09%. Moreover, the Percent Effect in assay [6] was 6.14%; in the assay filed under Homo sapiens it was 5.92%; in assay [7], 3.16%; in [8], 10.3%; in assay [9], -2.08%.
Regarding `CCN1C[C@H]2CCN(C(=O)NC3CCCC3)CC[C@H]2S1(=O)=O`, the Percent Effect was 2.4% in assay [1]; 14.7% in [2]; 2.73% in [3]; -7.67% in [4]; -3.54% in the assay with Trypanosoma cruzi; -5.81% in assay [5]. The Percent Effect in assay [6] is 15.5%; in the assay listed under Homo sapiens, 2.2%; in assay [7], 1.06%; in [8] it was 5.13%; in assay [9] it was -7.62%.
For `CN(C)CCN(C)C(=O)c1cnc2c(c1)nc(-c1ccccc1Cl)n2C`, the Percent Effect in [1] is -6.72%; in assay [2], 5.41%; in [3] it was -0.741%; in assay [4] it was -1.85%; in the assay on Trypanosoma cruzi, -0.88%; in assay [5] it was 2.23%. Besides, the Percent Effect in assay [6] was -1.29%; in the assay filed under Homo sapiens, 8.57%; in assay [7], 9.68%; in [8], 13.6%; in assay [9], -3.61%.
As to `Cn1ccnc1CN1CCCN(C(=O)c2ccc3c(c2)COC3)CC1`, the Percent Effect in assay [1] was -5.22%; in [2] it was 18.4%; in [3], 0.632%; in assay [4], -6.65%; with Trypanosoma cruzi it was -6.44%; in [5] it was 3.24%. For the same compound, the Percent Effect in assay [6] was 7.7%; in the assay listed under Homo sapiens it was -1.32%; in [7], 4.43%; in assay [8] it was 11.1%; in [9], -7.65%.
On to `COCc1ncn2c1CN(C(=O)C1CC=CC1)CC2`, for which the Percent Effect in assay [1] is -10.3%; in [2] it was 2.7%; in assay [3], -2.21%; in assay [4], -3.27%; in the assay with Trypanosoma cruzi, -2.64%; in assay [5], -1.74%. For the same compound, the Percent Effect worked out at 3.69% in assay [6]; 2.37% in the assay filed under Homo sapiens; 6.45% in assay [7]; 11.1% in assay [8]; 0.611% in assay [9].
Regarding `COc1ccc(OCCCNC(=O)NCc2csc(C)n2)cc1`, the Percent Effect in [1] is -3.63%; in assay [2] it was 16.2%; in assay [3], 2.75%; in assay [4], -5.68%; in the assay with Trypanosoma cruzi it was 0.65%; in assay [5], -4.62%. The Percent Effect was 7.54% in assay [6]; 20.4% in the assay listed under Homo sapiens; 8.91% in assay [7]; 15.8% in assay [8]; -3.66% in assay [9].
For the compound `O=C(c1ccccn1)N1C[C@@H]2CC[C@H](C1)N(C(=O)CCc1cccs1)C2`, the Percent Effect in assay [1] was -6.27%; in [2] it was 5.2%; in assay [3] it was 2.15%; in [4], 9.38%; in the assay with Trypanosoma cruzi it was 6.59%; in assay [5] it was -74.5%. In addition, the Percent Effect was 13.1% in [6]; -10.3% in the assay filed under Homo sapiens; 3.23% in assay [7]; 8.64% in [8]; 2.24% in assay [9].
For `COc1cc(N2C[C@@H]3COC[C@]3(COc3ccc(C#N)cn3)C2)ncn1`, the Percent Effect in assay [1] is -3.38%; in assay [2], 13.5%; in assay [3], 2.34%; in assay [4], 2.33%; with Trypanosoma cruzi, 4.01%; in assay [5] it was 9.24%. The Percent Effect turned out to be 12.6% in [6]; 35.9% in the assay filed under Homo sapiens; 4.32% in assay [7]; 7.69% in assay [8]; 1.63% in [9].
`CSCC[C@H](N)C(=O)NCc1cc2n(n1)CCCN(C1CCCCC1)C2`: the Percent Effect in assay [1] is -0.291%; in assay [2], 12.5%; in assay [3], -5.04%; in assay [4], 5.09%; in the assay with Trypanosoma cruzi, 4.37%; in [5], 36.2%. The Percent Effect in assay [6] is 13.7%; in the assay listed under Homo sapiens it was 2.41%; in [7] it was 4.21%; in assay [8] it was 12.8%; in assay [9], -3.52%.
